The nature of assay [1]: ATG_TAL_CIS: Attagene CIS-FACTORIAL HepG2 Assay for human TAL Basal Promoter (AID 2282966; active = hit-call score of the fitted dose curve at least 0.9, where 1 is the maximum; inactive = score below 0.9;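 note: background control endpoint measuring basal TAL promoter reporter mRNA not a specific factor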). To be noted: HepG2 Attagene cis-factorial TAL promoter reporter; actives raise or lower the signal. Put shortly:
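Human hepatoma HepG2 cells, transfected with promoter-regulated reporter units, were treated 24 h. Reporter transcript levels, measured through RT-PCR and capillary electrophoresis, were fitted for gain or loss relative to DMSO.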

Assay [2] is described as follows: ATG_TGFb_CIS: Attagene CIS-FACTORIAL HepG2 Assay for human Transforming Growth Factor (TGF) (AID 2282967; active = hit-call score of the fitted dose curve at least 0.9, where 1 is the maximum; inactive = score below 0.9). To be noted: HepG2 Attagene CIS TGFb reporter, mRNA transcription; actives raise or lower the signal. Put shortly:
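Endogenous TGFB1-linked transcription factor activity read as reporter mRNA via RT-PCR and capillary electrophoresis, 24 h after dosing transiently transfected HepG2 cells. Gain or loss of signal fitted relative to DMSO.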

The nature of assay [3]: ATG_VDRE_CIS: Attagene CIS-FACTORIAL HepG2 Assay for human Vitamin D Receptor Element (VDRE) (AID 2282968; active = hit-call score of the fitted dose curve at least 0.9, where 1 is the maximum; inactive = score below 0.9). To be noted: HepG2 VDRE cis-reporter transcription, actives raise or lower the signal. Put shortly:
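Steps: transfect HepG2 with multiple reporter transcription units; dose chemicals 24 h; isolate RNA; RT-PCR; label with 6-FAM primer extension; HpaI digest; capillary electrophoresis. Curves fitted both directions against DMSO.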

The target in assay [4] is Nuclear receptor subfamily 1 group I member 3 (Homo sapiens) (UniProt Q14994). Description: ATG_CAR_TRANS: Attagene TRANS-FACTORIAL HepG2 Assay for human Constitutive Androstane Receptor (CAR) (AID 2282969).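 Note: activators raise reporter mRNA above DMSO so AC50 marks induction.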 The conditions noted are these: HepG2 Attagene TRANS-FACTORIAL CAR reporter. A digest of the protocol: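 Steps: transient transfection of HepG2 with multiple GAL4-UAS reporter units; 24 h compound incubation; RNA isolation, RT-PCR, 6-FAM primer extension, HpaI digest; capillary electrophoresis. Gain-of-signal relative to DMSO negative control.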

Assay [5] addresses Estrogen receptor (Homo sapiens) (UniProt P03372). In words: ATG_ERa_TRANS: Attagene TRANS-FACTORIAL HepG2 Assay for human Estrogen Receptor alpha (ERa) (AID 2282970). The conditions noted are these: HepG2 Attagene TRANS ERa GAL4 reporter, mRNA. Put shortly: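 Signal derives from fluorescence of labelled reporter PCR fragments separated by capillary electrophoresis. HepG2 cells transiently carrying multiple GAL4-UAS reporter units were treated 24 hours, and induction above DMSO baseline was fitted as activity.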

Assay [6] deals with X-box-binding protein 1 (Homo sapiens) (UniProt P17861). In words: ATG_Xbp1_CIS: Attagene CIS-FACTORIAL HepG2 Assay for human X-box Binding Protein 1 (XBP1) (AID 2282972; active = hit-call score of the fitted dose curve at least 0.9, where 1 is the maximum; inactive = score below 0.9). To be noted: HepG2 XBP1 cis-element reporter, Attagene multiplex; actives raise or lower the signal. A digest of the protocol:
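Reporter transcripts were quantified by RT-PCR with fluorescent primer extension and capillary electrophoresis after 24 h chemical exposure. Cells: transiently transfected HepG2 carrying cis-regulated reporter constructs; data fitted bidirectionally relative to DMSO.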

Assay [7] can be described thus: ATG_M_19_TRANS: Attagene TRANS-FACTORIAL HepG2 Assay for M19 Transcription Factor (Internal Marker) (AID 2282974). To be noted: HepG2 Attagene TRANS-FACTORIAL M19 internal marker reporter. A digest of the protocol:
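Using RT-PCR and capillary electrophoresis, reporter mRNA from transiently transfected human HepG2 cells was quantified following 24 h exposure; activity was fitted in the positive direction against DMSO.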

In assay [8] the target is Bile acid receptor (Homo sapiens) (UniProt Q96RI1). Description: ATG_FXR_TRANS: Attagene TRANS-FACTORIAL HepG2 Assay for Farnesoid X Receptor (FXR) (AID 2282979).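 Note: hits raise reporter mRNA above DMSO so AC50 marks FXR activation.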 To be noted: HepG2 Attagene TRANS FXR-GAL4 reporter transcription. A digest of the protocol:
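After 24 h chemical treatment of transfected HepG2 cells, GAL4-UAS reporter transcripts driven by an exogenous FXR-GAL4 fusion were measured by RT-PCR and capillary electrophoresis. Increases over DMSO were fitted.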

In assay [9] the target is Oxysterols receptor LXR-alpha (Homo sapiens) (UniProt Q13133). Description: ATG_LXRa_TRANS: Attagene TRANS-FACTORIAL HepG2 Assay for human Liver X Receptor alpha (LXRa) (AID 2282980). To be noted: HepG2 Attagene TRANS reporter, LXRa transactivation. A digest of the protocol:
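In this multiplexed TRANS system, compounds act on HepG2 cells carrying GAL4-UAS reporter units and a receptor-GAL4 fusion for 24 h. Induced reporter RNA is amplified, fluorescently labelled and sized by capillary electrophoresis, with DMSO as baseline.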

Assay [10] concerns the target Hepatocyte nuclear factor 4-alpha (Homo sapiens) (UniProt P41235). Description: ATG_HNF4a_TRANS: Attagene TRANS-FACTORIAL HepG2 Assay for human Hepatocyte Nuclear Factor 4 alpha (HNF4a) (AID 2282982). To be noted: HepG2 HNF4a transactivation reporter, mRNA readout. Put shortly:
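In this trans-factorial format, a chimeric HNF4a-GAL4 fusion drives a GAL4-UAS reporter in transfected HepG2 liver cells. After 24 h treatment, reporter mRNA induction is measured by RT-PCR with capillary electrophoresis, relative to DMSO.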

Assay [11] is described as follows: ATG_M_06_TRANS: Attagene TRANS-FACTORIAL HepG2 Assay for M06 Transcription Factor (Internal Marker) (AID 2282983). The conditions noted are these: HepG2 Attagene TRANS M06 internal marker reporter. A digest of the protocol: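 Multi-reporter-transfected HepG2, 24 h treatment; reporter transcripts quantified via RT-PCR, primer-extension labelling and CE. DMSO-normalized gain-of-signal fit.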

Assay [12] is described as follows: ATG_M_32_TRANS: Attagene TRANS-FACTORIAL HepG2 Assay for M32 Transcription Factor (Internal Marker) (AID 2282984). To be noted: HepG2 Attagene TRANS M32 internal marker reporter. A digest of the protocol:
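After 24 h dosing of transfected HepG2 cells, total RNA was reverse-transcribed, reporter sequences PCR-amplified, 6-FAM labelled by primer extension and HpaI-digested before capillary electrophoresis. Signal increase over DMSO was fitted.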

Assay [13] has as its target Nuclear receptor subfamily 4 group A member 2 (Homo sapiens) (UniProt P43354). In words: ATG_NURR1_TRANS: Attagene TRANS-FACTORIAL HepG2 Assay for human Nuclear Receptor Related Protein 1 (NURR1) (AID 2282985). The conditions noted are these: HepG2 Attagene TRANS reporter, mRNA readout. A digest of the protocol: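 Chimeric NR-Gal4 fusion activity measured in HepG2 after 24 h treatment. Reporter transcripts detected by RT-PCR and capillary electrophoresis fluorescence; positive-direction curve fitting against DMSO.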

The target in assay [14] is Transcriptional activator Myb (Homo sapiens) (UniProt P10242). Description: ATG_Myb_CIS: Attagene CIS-FACTORIAL HepG2 Assay for human Myeloblastosis (Myb) Proto-Oncogene Transcription Factor (AID 2282986; active = hit-call score of the fitted dose curve at least 0.9, where 1 is the maximum; inactive = score below 0.9). The conditions noted are these: HepG2 Attagene CIS-FACTORIAL Myb reporter transcription; actives raise or lower the signal. Put shortly:
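In this HepG2 transient-transfection format, cis-regulated reporter mRNA is quantified 24 h post-dosing by RT-PCR with capillary electrophoresis, fitted bidirectionally to DMSO baseline.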

The target in assay [15] is Oxysterols receptor LXR-beta (Homo sapiens) (UniProt P55055). Description: ATG_LXRb_TRANS: Attagene TRANS-FACTORIAL HepG2 Assay for human Liver X Receptor beta (LXRb) (AID 2282981). The conditions noted are these: HepG2 Attagene TRANS GAL4-LXRb reporter, mRNA. Put shortly:
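Measures induction of a Gal4-driven reporter transcript in HepG2 cells expressing an exogenous LXRb-Gal4 fusion. Cells are exposed to compound for 24 h before RNA isolation and RT-PCR with capillary electrophoresis detection.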

The target of assay [16] is Steroid hormone receptor ERR1 (Homo sapiens) (UniProt P11474). Description: ATG_ERRa_TRANS: Attagene TRANS-FACTORIAL HepG2 Assay for human Estrogen-Related Receptor alpha (ERRa) (AID 2282971). The conditions noted are these: HepG2 Attagene TRANS reporter, ERRa transactivation. A digest of the protocol:
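Signal gain relative to DMSO for an ERRa-Gal4 chimeric receptor, read as reporter mRNA by RT-PCR/capillary electrophoresis. Human HepG2 liver cells, transient multiplex reporter transfection, 24 h chemical exposure.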

The target of assay [17] is Estrogen-related receptor gamma (Homo sapiens) (UniProt P62508). In words: ATG_ERRg_TRANS: Attagene TRANS-FACTORIAL HepG2 Assay for human Estrogen-Related Receptor gamma (ERRg) (AID 2282977).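 Note: hits increase reporter signal over DMSO so potencies reflect activators.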 To be noted: HepG2 Attagene TRANS reporter, ERRg transactivation. Put shortly: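 Exogenous NR-Gal4 chimera activity measured as reporter transcript induction after 24 h in transiently transfected HepG2 cells. RNA reverse-transcribed, PCR-amplified, 6-FAM-labelled and resolved by capillary electrophoresis; increase over DMSO baseline.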

The nature of assay [18]: ATG_GAL4_TRANS: Attagene TRANS-FACTORIAL HepG2 Assay for GAL4 (Internal Marker) (AID 2282976). The conditions noted are these: HepG2 Attagene TRANS GAL4 internal marker reporter. Put shortly:
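Liver HepG2 line bearing multiplexed GAL4-UAS reporter constructs; 24 h chemical treatment. Transcripts were quantified as fluorescent fragments on capillary electrophoresis after RT-PCR and HpaI cut, with activity fitted upward from DMSO.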

Values joined by “and” are separate entries in the source; they are usually repeats but may differ in a detail not shown here. Equal entries are not always repeated. Records with an inconclusive call do not appear. Active and inactive are the calls of the source. Rule for the calls, unless noted: active = hit-call score of the fitted dose curve at least 0.9, where 1 is the maximum; inconclusive = response in the unintended direction; inactive = score below 0.9.

X-box-binding protein 1 (Homo sapiens), sequence (P17861 whole entry, looked up): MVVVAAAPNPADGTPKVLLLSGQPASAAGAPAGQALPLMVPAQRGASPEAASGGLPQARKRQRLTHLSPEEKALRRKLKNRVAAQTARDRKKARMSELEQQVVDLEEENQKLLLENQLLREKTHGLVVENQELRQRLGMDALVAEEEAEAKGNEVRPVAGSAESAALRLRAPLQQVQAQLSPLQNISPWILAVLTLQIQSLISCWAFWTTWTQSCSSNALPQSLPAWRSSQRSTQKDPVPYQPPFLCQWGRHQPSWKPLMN
Nuclear receptor subfamily 1 group I member 3 (Homo sapiens), sequence (Q14994 whole entry, looked up, the tested form may be a part): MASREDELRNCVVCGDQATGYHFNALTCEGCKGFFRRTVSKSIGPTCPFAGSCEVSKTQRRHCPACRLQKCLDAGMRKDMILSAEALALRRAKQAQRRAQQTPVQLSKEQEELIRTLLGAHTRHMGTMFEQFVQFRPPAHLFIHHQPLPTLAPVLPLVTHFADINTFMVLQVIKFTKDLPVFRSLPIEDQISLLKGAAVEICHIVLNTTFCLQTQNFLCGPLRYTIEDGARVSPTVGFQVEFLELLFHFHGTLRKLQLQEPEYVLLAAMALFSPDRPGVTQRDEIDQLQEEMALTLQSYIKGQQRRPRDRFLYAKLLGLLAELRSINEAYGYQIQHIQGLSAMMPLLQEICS
Transcriptional activator Myb (Homo sapiens), sequence (P10242 whole entry, looked up): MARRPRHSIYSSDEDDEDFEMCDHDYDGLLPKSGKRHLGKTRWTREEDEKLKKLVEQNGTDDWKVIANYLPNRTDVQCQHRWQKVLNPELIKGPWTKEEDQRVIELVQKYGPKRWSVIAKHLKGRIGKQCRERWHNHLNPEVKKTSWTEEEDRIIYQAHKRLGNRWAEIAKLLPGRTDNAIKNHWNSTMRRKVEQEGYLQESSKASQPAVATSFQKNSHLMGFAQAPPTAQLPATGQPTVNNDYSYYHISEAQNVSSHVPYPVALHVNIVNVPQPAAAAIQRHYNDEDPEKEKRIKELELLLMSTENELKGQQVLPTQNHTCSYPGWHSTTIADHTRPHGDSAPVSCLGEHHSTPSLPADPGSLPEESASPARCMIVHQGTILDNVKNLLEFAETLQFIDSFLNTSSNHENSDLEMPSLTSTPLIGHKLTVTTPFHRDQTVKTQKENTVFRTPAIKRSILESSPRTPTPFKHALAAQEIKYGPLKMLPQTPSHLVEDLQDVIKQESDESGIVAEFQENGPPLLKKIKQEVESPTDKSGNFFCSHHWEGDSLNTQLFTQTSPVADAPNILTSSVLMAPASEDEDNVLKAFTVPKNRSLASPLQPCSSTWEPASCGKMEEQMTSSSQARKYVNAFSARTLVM
Oxysterols receptor LXR-alpha (Homo sapiens), sequence (Q13133 whole entry, looked up, the tested form may be a part): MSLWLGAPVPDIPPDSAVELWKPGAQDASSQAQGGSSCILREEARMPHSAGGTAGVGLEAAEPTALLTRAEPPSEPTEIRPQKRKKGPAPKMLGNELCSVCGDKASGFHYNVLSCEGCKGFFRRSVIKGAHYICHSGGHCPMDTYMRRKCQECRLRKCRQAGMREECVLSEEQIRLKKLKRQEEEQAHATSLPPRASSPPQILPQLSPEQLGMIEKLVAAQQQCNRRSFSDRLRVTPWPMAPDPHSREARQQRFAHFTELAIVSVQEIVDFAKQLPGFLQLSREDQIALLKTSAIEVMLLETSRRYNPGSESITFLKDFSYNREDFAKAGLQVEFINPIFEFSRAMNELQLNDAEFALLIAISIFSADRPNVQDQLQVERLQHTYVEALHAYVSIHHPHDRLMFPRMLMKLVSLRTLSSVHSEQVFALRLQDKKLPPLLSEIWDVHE
Nuclear receptor subfamily 4 group A member 2 (Homo sapiens), sequence (P43354 whole entry, looked up, the tested form may be a part): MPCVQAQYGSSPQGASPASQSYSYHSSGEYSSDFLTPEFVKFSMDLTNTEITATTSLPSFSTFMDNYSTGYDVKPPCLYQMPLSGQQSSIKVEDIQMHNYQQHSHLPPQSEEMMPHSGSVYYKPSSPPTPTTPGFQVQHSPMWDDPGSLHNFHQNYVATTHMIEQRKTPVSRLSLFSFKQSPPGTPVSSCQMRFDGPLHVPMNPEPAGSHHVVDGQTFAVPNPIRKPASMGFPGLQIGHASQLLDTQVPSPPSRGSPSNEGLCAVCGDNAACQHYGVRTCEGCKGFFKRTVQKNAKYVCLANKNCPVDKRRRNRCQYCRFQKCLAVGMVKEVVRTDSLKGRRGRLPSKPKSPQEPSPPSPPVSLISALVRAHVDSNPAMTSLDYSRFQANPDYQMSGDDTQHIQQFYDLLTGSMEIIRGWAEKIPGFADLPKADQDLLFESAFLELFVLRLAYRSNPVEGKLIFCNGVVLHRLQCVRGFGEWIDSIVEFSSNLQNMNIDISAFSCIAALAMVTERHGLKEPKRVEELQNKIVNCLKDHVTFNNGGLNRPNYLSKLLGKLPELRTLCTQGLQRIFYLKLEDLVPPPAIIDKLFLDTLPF
Hepatocyte nuclear factor 4-alpha (Homo sapiens), sequence (P41235 whole entry, looked up, the tested form may be a part): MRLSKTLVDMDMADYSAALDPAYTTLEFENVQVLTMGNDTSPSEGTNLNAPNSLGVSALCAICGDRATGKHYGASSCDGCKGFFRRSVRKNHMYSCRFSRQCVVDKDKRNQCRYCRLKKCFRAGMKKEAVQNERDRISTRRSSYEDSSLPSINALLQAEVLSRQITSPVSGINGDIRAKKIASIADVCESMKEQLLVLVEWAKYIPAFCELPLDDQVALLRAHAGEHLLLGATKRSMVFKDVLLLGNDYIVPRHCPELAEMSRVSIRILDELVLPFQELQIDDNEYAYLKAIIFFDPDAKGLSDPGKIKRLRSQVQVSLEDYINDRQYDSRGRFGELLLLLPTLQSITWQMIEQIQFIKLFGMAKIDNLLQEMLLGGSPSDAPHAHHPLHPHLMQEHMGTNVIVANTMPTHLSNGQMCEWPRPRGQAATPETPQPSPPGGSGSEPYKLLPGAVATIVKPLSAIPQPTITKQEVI
Estrogen-related receptor gamma (Homo sapiens), sequence (P62508 whole entry, looked up, the tested form may be a part): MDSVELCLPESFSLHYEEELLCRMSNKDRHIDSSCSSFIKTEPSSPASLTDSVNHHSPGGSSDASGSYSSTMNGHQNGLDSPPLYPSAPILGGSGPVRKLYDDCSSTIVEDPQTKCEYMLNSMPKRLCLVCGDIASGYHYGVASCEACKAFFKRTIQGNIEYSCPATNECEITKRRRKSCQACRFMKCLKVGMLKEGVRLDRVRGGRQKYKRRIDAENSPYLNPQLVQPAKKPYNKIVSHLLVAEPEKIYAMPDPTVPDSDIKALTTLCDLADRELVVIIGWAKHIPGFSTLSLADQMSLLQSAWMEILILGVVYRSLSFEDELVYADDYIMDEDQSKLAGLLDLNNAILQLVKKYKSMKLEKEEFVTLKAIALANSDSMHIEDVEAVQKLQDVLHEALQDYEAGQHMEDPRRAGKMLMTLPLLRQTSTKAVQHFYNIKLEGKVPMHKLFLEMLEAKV
Estrogen receptor (Homo sapiens), sequence (P03372 whole entry, looked up, the tested form may be a part): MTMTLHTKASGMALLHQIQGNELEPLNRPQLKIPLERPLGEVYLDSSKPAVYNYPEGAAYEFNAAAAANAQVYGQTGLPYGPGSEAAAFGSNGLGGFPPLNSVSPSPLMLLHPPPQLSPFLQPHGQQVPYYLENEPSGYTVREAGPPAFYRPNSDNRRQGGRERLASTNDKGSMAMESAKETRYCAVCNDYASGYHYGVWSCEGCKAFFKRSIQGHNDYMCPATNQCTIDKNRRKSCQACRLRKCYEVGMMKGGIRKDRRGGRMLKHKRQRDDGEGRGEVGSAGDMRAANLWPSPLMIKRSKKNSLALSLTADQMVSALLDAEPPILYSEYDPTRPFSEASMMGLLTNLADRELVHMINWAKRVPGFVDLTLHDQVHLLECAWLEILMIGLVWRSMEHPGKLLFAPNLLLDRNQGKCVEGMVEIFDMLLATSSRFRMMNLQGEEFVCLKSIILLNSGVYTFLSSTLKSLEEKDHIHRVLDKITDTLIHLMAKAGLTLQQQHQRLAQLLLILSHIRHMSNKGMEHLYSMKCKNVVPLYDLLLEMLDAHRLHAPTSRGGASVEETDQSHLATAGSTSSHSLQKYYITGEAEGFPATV
Steroid hormone receptor ERR1 (Homo sapiens), sequence (P11474 whole entry, looked up, the tested form may be a part): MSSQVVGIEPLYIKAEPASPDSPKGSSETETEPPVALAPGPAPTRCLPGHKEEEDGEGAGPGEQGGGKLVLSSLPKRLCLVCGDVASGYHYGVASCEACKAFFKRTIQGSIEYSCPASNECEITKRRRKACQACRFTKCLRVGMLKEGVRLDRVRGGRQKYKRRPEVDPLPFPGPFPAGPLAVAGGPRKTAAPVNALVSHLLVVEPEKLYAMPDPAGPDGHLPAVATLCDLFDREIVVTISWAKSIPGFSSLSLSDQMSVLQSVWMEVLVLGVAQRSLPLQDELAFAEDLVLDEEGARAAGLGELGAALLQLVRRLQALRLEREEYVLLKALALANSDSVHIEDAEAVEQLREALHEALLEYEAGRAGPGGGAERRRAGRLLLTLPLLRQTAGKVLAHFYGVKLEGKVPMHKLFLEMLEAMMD
Oxysterols receptor LXR-beta (Homo sapiens), sequence (P55055 whole entry, looked up, the tested form may be a part): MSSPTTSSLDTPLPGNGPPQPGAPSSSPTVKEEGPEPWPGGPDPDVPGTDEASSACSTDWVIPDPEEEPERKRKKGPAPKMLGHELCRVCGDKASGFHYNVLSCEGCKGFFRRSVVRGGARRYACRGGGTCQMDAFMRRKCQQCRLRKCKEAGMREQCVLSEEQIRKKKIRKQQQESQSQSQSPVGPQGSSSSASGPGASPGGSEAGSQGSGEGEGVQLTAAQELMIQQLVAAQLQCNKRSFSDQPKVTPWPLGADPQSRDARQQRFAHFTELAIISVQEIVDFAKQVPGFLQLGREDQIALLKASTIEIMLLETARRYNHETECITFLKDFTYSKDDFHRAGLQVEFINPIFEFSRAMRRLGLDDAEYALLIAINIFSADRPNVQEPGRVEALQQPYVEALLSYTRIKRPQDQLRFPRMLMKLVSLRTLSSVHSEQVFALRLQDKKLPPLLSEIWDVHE

For `ClCc1cccnc1`, the result in assay [1], in assay [4], in assay [5], in [7], in assay [8] and in assay [9] was inactive. Moreover, the outcome in assay [10], in assay [11], in assay [12], in assay [13] and in [14] was inactive. The AC50 in assay [2] is 63.2 µM (active); in [3], 48.3 µM (active); in [6], 58.1 µM (active).

For `CC(C)c1cccc(C(C)C)c1O`, the call in assay [1], in assay [2], in [3], in assay [4], in assay [6] and in [7] was inactive. The compound was classed as inactive in [15], in assay [11], in assay [12], in assay [13] and in [14].

Turning to `COc1cc(-c2ccc(N)c(OC)c2)ccc1N`, the result in assay [1], in assay [2], in assay [4], in [16], in assay [7] and in assay [17] was inactive. The outcome in assay [10], in assay [11], in [13] and in assay [14] was inactive. For the same compound, the AC50 is 27.8 µM (active) and 31 µM (active) in assay [3]; 27.7 µM (active) and 33.6 µM (active) in [6].

Regarding `c1ccc(N=NNc2ccccc2)cc1`, the compound was classed as inactive in [1], in assay [2], in [4], in assay [16], in [17] and in assay [9]. The compound was called inactive in [10], in assay [11] and in assay [14]. Besides, the AC50 in assay [3] is 28.4 µM (active); in [5] it was 27.1 µM (active); in [6], 108 µM (active); in assay [13], 39.7 µM (active).

For the compound `CCOC(=O)Nc1cccc(OC(=O)Nc2ccccc2)c1`, the result in [1], in [2], in assay [3], in assay [4], in assay [6] and in assay [7] was inactive. Further, the compound was called inactive in assay [18], in assay [9], in assay [10] and in assay [14].

For the origin of these results see PubChem BioAssay (EPA / NIEHS).
